# A selection: hits, their analogues and other compounds. The true share with any hit is near 2.7%.
# H9c2 TAG inh – triacylglycerol accumulation inhibition | inhibition, % at 12.5 µM | H9c2 cells, Nile Red lipid (TAG) fluorescence; cells loaded with 200 µM oleic acid | hit rate 0.66% among 230,000;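 active = pattern-corrected inhibition of lipid staining of at least 50% with the nuclear-stain viability signal not falling by more than 50%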;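 note: 0% = DMSO wells and 100% = triacsin C control wells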
# NadD inh – NadD (S. aureus) enzyme inhibition; purified NadD enzyme, colorimetric absorbance read-out; hit rate 0.78% among 360,000; inhibition, % at 20 µM; in the data active = inhibition above about 26%
# aDG glyco up – increases alpha dystroglycan glycosylation | Pro5-aDG cells, alpha-DG glycosylation AlphaScreen (IIH6); 0% Pro5, 100% B10-LARGE cell signal | hit rate 0.22% among 360,000 | AID 624168 | activation, % at 10 µM;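 active = activation of at least 8% versus controls, or a plate z-score of at least 8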;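 note: Pro5 are CHO cells carrying HIG-tagged alpha-DG that lacks glycosylation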
# MPTP inh – inhibitors of mitochondrial permeability transition pore; AID 602449; inhibition, % at 10 µM; isolated mouse mitochondria, Ca2+ swelling absorbance, 30 min; hit rate 1.4% among 360,000;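 active = inhibition of 50% or more, scaled per plate between neutral and stimulator controls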;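 note: 0% = DMSO wells given calcium and 100% = 1 mM EGTA wells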
# NadD conf – confirmation of Staphylococcus aureus NadD inhibitors; shares compounds with NadD inh; purified S. aureus NadD, colorimetric enzyme assay; inhibition, % at 20 µM; hit rate 13% among 2,000; in the data active = inhibition mostly above about 42%, no sharp cut-off; inactive = mostly below about 42%
# The depositor's hits bear a star; x = not tested or not shown.
SMILES,H9c2 TAG inh,NadD inh,aDG glyco up,MPTP inh,NadD conf
COc1ccc(NC(=O)CSC2=C(C#N)C(c3ccco3)C(C(=O)Nc3nc4ccccc4s3)=C(C)N2)cc1 (configuration not stated),4,38*,0,4,11
CCc1cccc(CC)c1NC(=O)C1SC(=Nc2ccccc2C)C(c2nc3ccccc3s2)=C1N (configuration not stated),22,32*,3,20,6
CC1(c2ccccc2)CC(C)(C)n2c(O)c(C3=NC(=S)NC3=O)c3cccc1c32 (configuration not stated),-6,33*,0,17,-1
C/C(=N\NC(=O)c1ccc(OC2OCCOC2Oc2ccc(C(=O)N/N=C(\C)c3ccncc3)cc2)cc1)c1ccncc1 (configuration not stated),24,32*,0,2,11
Fc1ccc(CNC(=S)NCc2cccc(Cl)c2)cc1,5,-4,0,45,x
CCNS(=O)(=O)c1ccc(CCC(=O)N2CCc3ccccc3C2)cc1,x,0,0,1,x
COCCNc1nc(NCCN2CCNC2=O)c2sc(-c3ccccc3)cc2n1,35,-7,0,0,x
C[C@H](CO)N1C[C@H](C)[C@@H](CN(C)Cc2ccncc2)OCCCC[C@H](C)Oc2ccc(NC(=O)CCCN(C)C)cc2C1=O,x,54*,2,0,27
N#Cc1c(-c2ccccc2)c(-c2ccccc2)nn(CC(=O)NNC(=O)Nc2ccc(Cl)c(Cl)c2)c1=O,9,51*,0,5,44
COC(=O)c1ccc(NS(=O)(=O)NC(=O)c2cn(C)c3ccccc23)cc1,x,4,0,-2,x
CCn1c2ccccc2c2c3ncc4cccn4c3ccc21,x,39*,0,2,5
Cc1ccc(/C=c2\sc3nc(-c4ccco4)nn3c2=O)o1,-1,26,0,0,x
CSc1ccc(CN2C(=O)C(C)Oc3c(C(C)=O)cccc32)cc1 (configuration not stated),4,-6,0,2,x
CC1(c2ccccc2)CC(C)(C)N2C(=O)C(=O)c3cccc1c32 (configuration not stated),9,-2,0,-1,x
COc1ccc2c(c1)c(=O)oc1cc(OCC(=O)N3CCC(C)CC3)ccc12,x,17,0,8,x
COc1ccc(OCC(=O)N2CCC(n3nccc3NC(=O)C3CC3)CC2)cc1,x,-4,0,-1,x
O=S(=O)(c1ccc(NC(=S)N/N=C/c2ccc(Oc3ccccc3)cc2)cc1)N1CCOCC1,17,28*,-1,8,-3
CN(C)/C=C(\C=N\OCc1ccc(Cl)cc1Cl)C(=O)Nc1ccc(Cl)c(Cl)c1,24,29*,0,15,0
O=C(/C=C/c1cccs1)Nc1ccc(N2CCOCC2)c(S(=O)(=O)Nc2ccccc2Cl)c1,x,23,0,4,x
CCc1cc2c(cc3c(=O)n(CC(=O)NCCCN4CCCCCC4)nc(CC)n32)s1,x,31*,0,-1,-13
COc1ccc(N(CC(=O)N/N=C/c2ccc(-c3ccc([N+](=O)[O-])cc3)o2)S(=O)(=O)c2ccc(C)cc2)cc1Cl,6,40*,2,5,2
Cc1ccsc1/C=C/C1=Cc2c(sc(NC(=O)CSc3n[nH]c(N)n3)c2C#N)C(C)(C)C1,x,64*,-1,1,42
O=C(NNC(=O)C1COc2ccccc2O1)c1ccccc1O (configuration not stated),-10,0,0,5,x
NS(=O)(=O)c1ccc(CCNC(=O)CCCCCn2c(=S)[nH]c3ccc(Br)cc3c2=O)cc1,16,31*,0,-1,37
CCCCn1c(N)c(N(CC(C)C)C(=O)Cc2ccc(S(=O)(=O)N3CCOCC3)s2)c(=O)[nH]c1=O,17,0,0,-3,x
SMILES,H9c2 TAG inh,NadD inh,aDG glyco up,MPTP inh,NadD conf
COc1cc(CN2CCCCC2C(=O)Nc2ccc(Oc3ccccc3)nc2)ccc1O (configuration not stated),20,0,0,0,x
Cn1c(SCC(=O)NCc2ccccc2)nnc1-c1ccc(NC(=O)CCc2ccccc2)cc1,15,7,0,2,x
C=C(Br)CN1[C@@H](Cc2ccccc2)[C@H](O)[C@@]23C=C[C@@H](C[C@@H]2S1(=O)=O)O3,10,-4,0,0,x
CC(C)Sc1nc2sc3c(c2c2nnc(SCC(=O)NCc4ccco4)n12)CCCC3,-1,38*,1,-4,37
N#CCC(=O)Nc1ccc(C(=O)OC(C(=O)Nc2ccc([N+](=O)[O-])cc2Br)c2ccccc2)cc1 (configuration not stated),-8,46*,0,4,39
C[C@H](CO)N1C[C@H](C)[C@@H](CN(C)S(=O)(=O)c2cccs2)Oc2c(NS(=O)(=O)c3cn(C)cn3)cccc2C1=O,x,0,0,-3,x
COC(=O)Cn1c(=NC(=O)c2cc(-c3cccs3)nc3ccccc23)sc2cc(S(N)(=O)=O)ccc21,x,31*,0,-1,16
O=C(COC(=O)C1C2CC3OC(=O)C1C3C2)Nc1ccccc1 (configuration not stated),x,1,0,0,x
CN1OC[C@@H]2CN(S(=O)(=O)c3ccccc3)[C@H](c3ccccc3Br)C[C@@H]21,x,-1,0,-2,x
CCOc1ccc(/C=C/C2=Cc3c(sc(NC(=O)CSc4n[nH]c(N)n4)c3C#N)C(C)(C)C2)cc1,x,58*,0,-1,26
O=C(NCc1ccco1)C12CN(Cc3ccccc3)CC1C(c1ccc([N+](=O)[O-])cc1)=NO2 (configuration not stated),-28,7,0,0,x
COc1ccc(-c2nc(=S)c3c([nH]2)Oc2ccc(C)cc2C3)cc1O,x,30*,0,0,11
CCOC(=O)C1=C(C)N=c2sc(=Cc3cc(Cl)c(OCC(=O)O)c(OC)c3)c(=O)n2C1c1ccccc1Cl (configuration not stated),-2,30*,0,1,23
COc1ccc(Cc2c(-c3ccco3)nc3ccc(Br)cn23)c(C)c1,x,59*,0,1,3
N#Cc1cccc(NC(=O)c2cc(C3CCCCN3C(=O)CCCc3ccccc3)on2)c1 (configuration not stated),21,-3,0,2,x
Cc1ccc(NC(=O)c2ncn(CCCN(CCCn3cnc(C(=O)Nc4ccc(C)c(C)c4)n3)Cc3ccc4[nH]ccc4c3)n2)cc1C,31,39*,0,0,32
O=C(NCc1ccc(/C=N\NC(=O)C(=O)Nc2ccccc2Br)o1)C(=O)Nc1ccccc1,-6,36*,0,4,8
Nc1nonc1-c1nc2ccccc2n1CC(=O)N/N=C\c1ccc(-c2ccc(Cl)cc2)o1,16,42*,0,0,9

# Bioassay records: PubChem, Sanford-Burnham Center for Chemical Genomics
